For 12 compounds, Potency results are on record in PubChem BioAssay AID488940 (National Center for Advancing Translational Sciences (NCATS), 2010).

SMILES strings stand for the structures. Active and inactive are the calls of the source. The call rests on the fitted dose curve.

DNA repair nuclease/redox regulator APEX1 (Homo sapiens), sequence (P27695 whole entry, looked up): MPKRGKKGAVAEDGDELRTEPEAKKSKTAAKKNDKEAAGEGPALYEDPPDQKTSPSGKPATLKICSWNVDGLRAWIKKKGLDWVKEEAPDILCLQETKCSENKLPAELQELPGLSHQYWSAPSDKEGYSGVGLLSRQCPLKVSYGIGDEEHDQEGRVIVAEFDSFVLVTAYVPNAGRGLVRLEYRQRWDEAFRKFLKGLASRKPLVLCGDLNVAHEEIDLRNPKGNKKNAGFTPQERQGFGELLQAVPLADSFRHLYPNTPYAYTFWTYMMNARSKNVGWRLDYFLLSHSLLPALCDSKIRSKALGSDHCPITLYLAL

In the test the target is DNA repair nuclease/redox regulator APEX1 (Homo sapiens) (UniProt P27695). Put plainly: Radiotracer Incision Assay (RIA) for Inhibitors of Human Apurinic/apyrimidinic Endonuclease 1 (APE1). The conditions noted are these: Recombinant APE1, radiolabeled AP-DNA incision, gel. From the text:
The apurinic/apyrimidinic endonuclease APE1 is the primary mammalian enzyme responsible for the removal of abasic (or AP) sites in DNA and functions centrally in the base excision DNA repair (BER) pathway. […] Thus, targeting APE1 could improve the efficacy of current treatment paradigms by promoting selective sensitization or protection of diseased and normal cells, respectively. This secondary Radiotracer Incision Assay was implemented to validated hits from the primary screen (AID 2517).
Recombinant wild type APE1 protein was purified as previously described (Erzberger et al., NAR, 1998). Fifty pg of APE1 (~140 pM) was incubated without (positive control containing 1% DMSO) or with 100 microM of the indicated inhibitor at room temperature in RIA buffer (50 mM Tris pH 7.5, 25 mM NaCl, 1mM MgCl2, 1 mM DTT, 0.01% Tween -20) for 15 min. One-half pmol of 32P 5'-radiolabeled AP-DNA substrate (18 mer) was added to a 10 microL final volume (see Wilson et al., JBC, 1995), and the reactions were incubated at 37 °C for 5 min and stopped by adding stop buffer (0.05% Bromophenol blue/ Xylene cyanol dissolved in 95% formamide, 20 mM EDTA) and heating at 950C for 10 min. Intact substrate was separated from incised product on a 15% polyacrylamide denaturing gel in tris boric acid EDTA buffer. Following electrophoresis, the gel was subjected to standard phosphoimager analysis using the ImageQuant 5.2 software, and the percent incision activity (amount of substrate converted to product) was calculated.
`CC(=O)Nc1sc2c(c1-c1nc3ccccc3s1)CCCN(C(C)C)C2`: the Potency is 14 µM (active).
Take `CC(=O)Nc1sc2c(c1-c1nc3ccccc3s1)CCS(=O)(=O)C2`: the Potency is 77 µM (active).
Take `CC(=O)Nc1sc2c(c1-c1nc3ccccc3s1)CN(C(C)C)C2`: the Potency was 4 µM (active).
For `CC(=O)Nc1sc2c(c1-c1nc3ccccc3s1)CCCNC2`, the Potency was 7 µM (active).
Under `CC(=O)Nc1sc2c(c1-c1nc3ccccc3o1)CCN(C(C)C)C2` stands 13 µM (active); under `CC(=O)Nc1sc2c(c1-c1nc3ccccc3s1)CCN(C)C2`, 5 µM (active); under `O=C(Nc1sc2c(c1-c1nc3ccccc3s1)CCNC2)C(F)F`, 4 µM (active).
With `CC(=O)Nc1sc2c(c1-c1nc(-c3ccccc3)cs1)CCN(C(C)C)C2`, the Potency was 3 µM (active).
Next, `CC(=O)Nc1sc2c(c1-c1nc3ccccc3s1)CCN(C(C)C)CC2`: 13 µM (active).
Next, `CC(=O)Nc1sc2c(c1-c1nc3ccccc3s1)CCN(C(C)C)C2`: 19 µM (active); `CC(=O)Nc1sc2c(c1-c1nc3ccccc3s1)CCN(C(C)=O)C2`: 5 µM (active); `CC(=O)Nc1sc2c(c1-c1nc3ccccc3s1)CCNC2`: 5 µM (active).
